From paper PMC4336329 (PLoS ONE, 2015)
Hit rate of the full screen: of about 310,000 compounds, about 2,200 (0.71%) showed an effect of 50% or more. Effects have a minus sign here. Shown is part of a subset that was picked to be rich in strong results.

target: human ether-à-go-go-related gene (hERG) potassium channel (human, UniProt Q12809); test: primary screen, population patch clamp on CHO cells stably expressing hERG; higher = less effect of the substance
Sequence (Q12809 whole entry, looked up): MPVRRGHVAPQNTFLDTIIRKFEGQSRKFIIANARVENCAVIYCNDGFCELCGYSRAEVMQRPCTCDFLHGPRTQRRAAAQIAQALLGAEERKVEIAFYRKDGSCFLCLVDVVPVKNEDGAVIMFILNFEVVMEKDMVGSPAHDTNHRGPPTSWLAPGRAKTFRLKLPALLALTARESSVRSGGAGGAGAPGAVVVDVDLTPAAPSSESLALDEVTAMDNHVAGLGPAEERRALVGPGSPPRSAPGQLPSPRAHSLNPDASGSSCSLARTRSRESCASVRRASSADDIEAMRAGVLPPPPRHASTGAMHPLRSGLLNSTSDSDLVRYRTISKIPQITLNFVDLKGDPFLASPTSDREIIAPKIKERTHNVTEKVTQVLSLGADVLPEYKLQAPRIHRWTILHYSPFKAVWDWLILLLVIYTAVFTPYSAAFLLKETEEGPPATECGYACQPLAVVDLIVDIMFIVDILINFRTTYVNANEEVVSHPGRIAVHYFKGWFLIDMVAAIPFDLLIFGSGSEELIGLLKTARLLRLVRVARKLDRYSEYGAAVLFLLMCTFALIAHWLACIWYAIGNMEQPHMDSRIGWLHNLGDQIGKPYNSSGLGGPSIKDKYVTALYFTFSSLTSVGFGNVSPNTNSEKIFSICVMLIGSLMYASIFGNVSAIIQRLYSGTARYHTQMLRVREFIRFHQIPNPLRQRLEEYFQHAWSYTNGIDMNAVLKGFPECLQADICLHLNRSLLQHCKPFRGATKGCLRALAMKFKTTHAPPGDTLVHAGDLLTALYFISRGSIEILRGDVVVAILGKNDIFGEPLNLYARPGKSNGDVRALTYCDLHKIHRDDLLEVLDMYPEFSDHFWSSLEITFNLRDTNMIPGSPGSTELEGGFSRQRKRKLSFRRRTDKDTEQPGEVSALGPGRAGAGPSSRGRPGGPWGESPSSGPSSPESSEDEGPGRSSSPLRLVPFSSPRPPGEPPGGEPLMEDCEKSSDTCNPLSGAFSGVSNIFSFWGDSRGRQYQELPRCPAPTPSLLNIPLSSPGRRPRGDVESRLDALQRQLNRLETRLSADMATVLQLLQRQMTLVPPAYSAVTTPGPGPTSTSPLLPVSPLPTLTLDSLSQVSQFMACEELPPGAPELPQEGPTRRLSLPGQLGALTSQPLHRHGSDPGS

SMILES	hERG current change (%, negative = inhibition) at 1uM [%]
COc1ccc(OCCCCN2CCC(C)CC2)cc1.O=C(O)C(=O)O	0.418
CCOC(=O)N1CCN(C(=O)c2oc3ccc(S(=O)(=O)N4CC(C)CC(C)C4)cc3c2C)CC1 (stereo not shown)	0.354
CNc1c([N+](=O)[O-])cnn1-c1ccccc1Cl	-13.4
O=C(NC1CC2CCCC(C1)N2Cc1ccccc1)c1cccc(Cl)c1 (stereo not shown)	-12.1
CCOC(=O)C1CCCN(CC(O)COC(c2ccccc2)c2ccccc2)C1 (stereo not shown)	-78.8
OCC1(CCCc2ccccc2)CCN(C2CCSCC2)CC1	-65.4
CCN(CC)CCSc1nnc2c3ccccc3n(CCc3ccccc3)c2n1	-18.1
O=C1CCCCCCC1Sc1ccccc1[N+](=O)[O-] (stereo not shown)	3.82
CN(C)CCN(Cc1ccco1)C(=O)c1oc2ccccc2c1NC(=O)COc1ccccc1	-79.3
CCCCN(CCCC)/C(N)=N/c1nc(C)cc(C)n1	-51.8
CN(C)CCSCc1nnc2n1-c1ccc(Cl)cc1C(c1ccccc1Cl)=NC2.c1ccccc1	-51.9
COc1cc(OC)cc(C(C)=O)c1	14.7
Cc1ccc2nc(N/N=C/c3ccco3)cc(C)c2c1	-62.9
Cc1cc(C)nc(NC(=S)Nc2cccc(F)c2)c1	6.3
O=C(Nc1ccc2oc(-c3ccccc3F)nc2c1)c1ccc2c(c1)OCCO2	3.14
C=C(C)CN1C(=O)c2ccccc2C1=O	4.89
CC1CCN(CCCNC(=O)c2cc3sccc3n2C)CC1	-23.6
CN1CC(C(=O)c2ccc([N+](=O)[O-])cc2)C(c2ccc(Cl)cc2)C1 (stereo not shown)	-77.1
COc1ccc(OCC(=O)NNC(=O)C(=O)Nc2cc(OC)ccc2OC)cc1	13.5
Oc1[nH]c2ccccc2c1C1=NCCCCC1	3.28
O=C(Nc1ccnn1C1CCN(CCCc2ccccc2)CC1)c1ccccc1Cl	-87.3
Cc1cc(N2C(=O)C(O)=C(C(=O)c3cccs3)C2c2ccc(F)cc2)no1 (stereo not shown)	14.8
O=C(NCCCn1ccnc1)/C(=C/c1ccccc1)NC(=O)c1ccccc1	-47.6
Fc1ccccc1N1CCN(CCCc2ccccc2)CC1	-18.4
CC(C)(C)c1ccc(C(=O)N2CCN(CCNC(=O)C(=O)NCc3ccccc3)CC2)cc1	-8.22
Cc1ccc([N+](=O)[O-])cc1NC(=O)c1ccccc1	0.0028
O=C(NCCN1CCCCC1)c1cc(OCC(F)(F)F)ccc1OCC(F)(F)F	-17.2
Cc1cccn2c(=O)c3cc(C#N)c(=NC(=O)c4ccncc4)n(CCCOC(C)C)c3nc12	-89.7

SMILES	hERG current change (%, negative = inhibition) at 1uM [%]
CCCCN(C)C(=O)c1cc2c(s1)-c1ccccc1S(=O)(=O)C2	-6.69
COc1cccc(NC(=O)Nc2cccc(C(=O)O)c2)c1	16.4
CCOCCCn1c(=NC(C)=O)c(C#N)cc2c(=O)n3cccc(C)c3nc21	-7.46
CCOc1cccc(/C=N/N2C(C)CCCC2C)c1O (stereo not shown)	2.07
Cc1ccc(OCC(O)Cn2c(=N)n(CCN3CCCCC3)c3ccccc32)cc1.Cl (stereo not shown)	-30.1
CC(C)NC(=O)C1CCN(C2CCN(C(=O)Cc3ccc4c(c3)OCO4)CC2)CC1	4.98
COc1cc(Cl)nn(-c2ccccc2)c1=O	13.3
Cc1ccc2c(c1)CCCN2C(=O)c1ccncc1	8.11
Cc1cc(O)c(C(C)C)cc1NS(=O)(=O)c1ccccc1	10.4
COc1ccc(CCn2c(=N)c(C(=O)NC3CCCC3)cc3c(=O)n4ccccc4nc32)cc1OC	-46.9
CCOc1ccc(NC(=S)N(CCc2c(C)[nH]c3ccccc23)Cc2cccnc2)cc1	-4.48
CNC(=O)NC(=O)C(C)N1CCN(C/C=C/c2ccccc2)CC1 (stereo not shown)	-32.1
COc1ccc(-n2nc(C(=O)NCC(=O)N3CCCCC3)c3ccccc3c2=O)c(OC)c1	15.2
COc1ccccc1Nc1nc(N)nc(CN2CCN(Cc3ccccc3)CC2)n1	-76.6
Cl.O=S(=O)(c1ccccc1)N(CC(O)CN1CCCCC1)c1ccccc1 (stereo not shown)	-21
Cc1cc(C(=O)N(C)CC2CCCN(CCc3ccc(F)cc3)C2)c(C)o1 (stereo not shown)	-71.6
O=[N+]([O-])c1cccc(N(CC(O)CN2CCCC2)S(=O)(=O)c2ccccc2)c1 (stereo not shown)	-25.9
CC(C)CCNC(=O)C1c2ccccc2Oc2ccccc21	-12.1
CCCCOc1ccc(C(=O)NCC(=O)N2CC=C(c3ccccc3)CC2)cc1	10.7
Cc1cc(F)c(F)c(C(=O)N2CCC(C)CC2)c1Cl	5.24
O=C(NC(CC(=O)N1CCN(c2ccccc2O)CC1)c1ccccc1)c1ccccc1Cl (stereo not shown)	-15.6
O=C(NCc1ccccc1)c1cccc(S(=O)(=O)NCc2ccccc2)c1	6.18
Cc1ccc(N2C(=O)N(CC(=O)Nc3ccc(C)cc3C)C(=O)C2C)cc1 (stereo not shown)	7.69
Cc1cccc(N2CCN(C(=O)c3cc(S(=O)(=O)N(C)C)ccc3N3CCCC3)CC2)c1C	5.76
COc1cc(C(CCN2CCCCC2)c2c(OC)cc(OC)c3c(C)cc(=O)oc23)cc(OC)c1OC (stereo not shown)	-96.3
CC(CCN1C(Nc2ccccc2)=NC[C@@H]1Cc1ccccc1)c1ccccc1 (stereo partly shown)	-52.7
CN(C)CCNC(C(=O)Nc1cccc(C(F)(F)F)c1)c1ccccc1.O=C(O)C(=O)O (stereo not shown)	-14.6
